Records with an inconclusive call do not appear. A call without a number means that no potency is given here. Activity calls are given as the source filed them. Calls come from the whole dose curve; as a rule, active = well fitted cell-killing curve with a large enough effect in the repeat runs; inconclusive = weak or mixed curves, or effect the other way; inactive = flat fitted curve, though single readings scatter.
Experiment: cAMP Responsive Elements (CRE) small molecule agonists, cell-based qHTS assay: qHTS cell viability counter screen (AID 2060914); note: nearly all actives have a fitted effect of over 50% in size
Conditions: CRE-bla HEK293T viability, CellTiter-Glo luminescence, 5 h; series mostly up to 92.4 µM
In short: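 Luminescence read-out (CellTiter-Glo, 30 min RT) of ATP-based viability in CRE-bla HEK 293T cells, run in the same wells as the β-lactamase reporter assay after 3 h compound treatment at 37 °C.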

| Structure (SMILES) | Potency |
| --- | --- |
| CC1(C)O[C@@H]2C[C@H]3[C@@H]4CCC5=CC(=O)C=C[C@]5(C)[C@H]4[C@@H](O)C[C@]3(C)[C@]2(C(=O)CO)O1 | inactive |
| CC[C@H]1CN2CCc3cc(OC)c(OC)cc3[C@@H]2C[C@@H]1C[C@H]1NCCc2cc(OC)c(OC)cc21 | inactive |
| OCCCCCO | inactive |
| CNC(C)=O | inactive |
| CC1=CCC(C(C)(C)O)CC1 (stereo not given) | inactive |
| Cc1ccc2c(c1)CCCN2 | inactive |
| CC[C@]1(O)C[C@@H]2CN(CCc3c([nH]c4ccccc34)[C@@](C(=O)OC)(c3cc4c(cc3OC)N(C)[C@H]3[C@@](O)(C(=O)OC)[C@H](OC(C)=O)[C@]5(CC)C=CCN6CC[C@]43[C@@H]65)C2)C1 | inactive |
| C/C=C/C(=O)N(CC)c1ccccc1C | inactive |
| CC(NCCC(c1ccccc1)c1ccccc1)c1ccccc1 (stereo not given) | inactive |
| C[N+](C)(C)CCOC(N)=O | inactive |
| C=CCCCCCCCCC(=O)O | inactive |
| C/C(=C(/OCCOc1ccc(Cl)cc1)c1ccc(Cl)cc1Cl)n1ccnc1 | inactive |
| COc1cc(NS(=O)(=O)c2ccc(N)cc2)nc(C)n1 | inactive |
| COc1ccc(CCN(C)CCCC(C#N)(c2cc(OC)c(OC)c(OC)c2)C(C)C)cc1OC (stereo not given) | inactive |
| O=[N+]([O-])c1ccc2c(c1)Cc1ccccc1-2 | inactive |
| COCCCN | inactive |
| CC1(C)[C@@H]2CC[C@]3(C2)[C@@H]1C(=O)CCC3(C)C | inactive |
| N=c1ccn2c(n1)O[C@H]1[C@H](O)[C@@H](CO)O[C@H]12 | inactive |
| Cc1ccc(O)cn1 | inactive |
| Clc1ccc2c(c1)CCc1cccnc1C2=C1CCNCC1 | inactive |

| Structure (SMILES) | Potency |
| --- | --- |
| C[C@]12CC[C@H]3C(=CCc4cc(O)ccc43)[C@@H]1CCC2=O | inactive |
| CC(C)(C)C(=O)CCc1ccc(Cl)cc1 | inactive |
| COC(=O)c1ccccc1C(=O)c1ccc(OCCN2CCCCC2)cc1 | inactive |
| O=c1[nH]c(=O)c2ccccc2o1 | inactive |
| Cn1cc(S(C)=O)c(=O)c2ccc(F)cc21 (stereo not given) | inactive |
| C=C(C)C(=O)O | inactive |
| NNC(=O)CP(=O)(c1ccccc1)c1ccccc1 | inactive |
| C=CCCCCCCCCCCCC | inactive |
| CC(C)CCCCCCc1ccc(OCCOCCO)cc1 | inactive |
| N#C/C(=C1\SCC(c2ccccc2Cl)S1)n1ccnc1 (stereo not given) | inactive |
| CCOC(=O)c1ccccc1 | inactive |
| Nc1nc(CC(=O)O)cs1 | inactive |
| CC(O)CCCCn1c(=O)c2c(ncn2C)n(C)c1=O (stereo not given) | inactive |
| COC(=O)c1ccc(I)cc1S(=O)(=O)NC(=O)Nc1nc(C)nc(OC)n1 | inactive |
| Brc1cc(-c2ccc(Br)c(Br)c2Br)cc(Br)c1Br | inactive |
| CCCOC(=O)C(C)O (stereo not given) | inactive |
| CC(C)[N+](C)(CCOC(=O)C1c2ccccc2Oc2ccccc21)C(C)C | inactive |
| CC1CCC(CO)CC1 (stereo not given) | inactive |
| O=S1(=O)CC=CC1 | inactive |
| CN(C(=O)c1c(O)c2ccccc2n(C)c1=O)c1ccccc1 | inactive |
